Activity calls are given as the source filed them.
Columns and labels:
Albumin (Bos taurus) = Albumin (Bos taurus) (UniProt P02769); assay: bovine serum albumin binders on microarray, profiling panel, artefact control for SMM control protein annotation, biochemical, small-molecule microarray, Alexa647 label, 635/667 nm fluorescence (AID 1118); details: BSA-A647 binding, fluorescence 635 nm, higher = more signal;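 further: score merges 667 nm emission intensity and signal-to-noise per printed compound spot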
Albumin (Bos taurus), sequence (P02769 whole entry, looked up): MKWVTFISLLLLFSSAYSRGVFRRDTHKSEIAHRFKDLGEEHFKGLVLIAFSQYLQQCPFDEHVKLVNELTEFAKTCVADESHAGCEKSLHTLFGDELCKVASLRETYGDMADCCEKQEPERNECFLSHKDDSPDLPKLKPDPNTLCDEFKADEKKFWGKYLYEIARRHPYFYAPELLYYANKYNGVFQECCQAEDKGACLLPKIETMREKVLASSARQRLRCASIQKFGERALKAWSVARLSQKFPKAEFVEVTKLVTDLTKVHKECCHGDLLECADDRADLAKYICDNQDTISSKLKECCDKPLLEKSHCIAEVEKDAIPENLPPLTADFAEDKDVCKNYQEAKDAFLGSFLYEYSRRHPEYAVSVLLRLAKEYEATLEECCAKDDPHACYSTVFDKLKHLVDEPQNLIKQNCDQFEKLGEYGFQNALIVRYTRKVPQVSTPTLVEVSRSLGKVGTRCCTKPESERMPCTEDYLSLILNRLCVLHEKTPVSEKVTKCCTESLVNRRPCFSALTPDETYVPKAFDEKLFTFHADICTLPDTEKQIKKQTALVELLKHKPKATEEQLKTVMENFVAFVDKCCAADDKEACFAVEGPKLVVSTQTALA

[1] = small-molecule microarray binders of probe aXIP, primary screen, biochemical, NeuroSMM set, 635/667 nm fluorescence (AID 1119); details: higher = more signal, called active from +8 up or from −8 down;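 further: probe is the protein aXip251-270 applied at 1 µg/mL to compound-printed slides; binding of probe to printed compounds measured as 667 nm fluorescence plus signal to noise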
[2] = small-molecule binders of probe aNOTCH3, primary screen, biochemical, small-molecule microarray, 635/667 nm fluorescence (AID 1120); details: higher = more signal;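 further: probe is a biotin-tagged antibody raised against NOTCH3 rather than NOTCH3 protein; score merges spot fluorescence near 667 nm with spot signal to noise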
[3] = small-molecule binders of probe aNOTCH2, primary screen, biochemical, small-molecule microarray, 635/667 nm fluorescence (AID 1121); details: higher = more signal;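 further: score merges feature fluorescence read at 667 nm with its signal to noise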
[4] = target: Carbonic anhydrase 2 (Homo sapiens) (UniProt P00918); assay: CAII small-molecule binders, profiling panel, biochemical, small-molecule microarray, Alexa647-labelled CAII (AID 1122); details: CAII-A647 binding fluorescence, higher = more signal
[5] = COS7 lysate on small-molecule microarray, probe aHis, 635 nm (AID 1123); details: COS7 cell lysate, fluorescence, higher = more signal;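 further: z-score combines 667nm fluorescence intensity with signal-to-noise per printed compound spot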
[6] = compound binding in COS7 lysate, probe aLAP1, primary screen, cell lysate, small-molecule microarray (AID 1124); details: probe aLAP1, fluorescence, higher = more signal;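 further: lysate comes from COS7 cells expressing LAP1 and is applied at 0.3 µg/mL; score merges spot fluorescence near 667 nm with signal-to-noise over triplicate slides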
Sam68 (KHDRBS1) = assay: Sam68 small-molecule binders, primary screen, biochemical, small-molecule microarray, 635 nm fluorescence (AID 1125); details: small-molecule microarray binding, higher = more signal;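 further: score merges 667 nm channel intensity with signal to noise over triplicate slides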
[7] = tested on: Chordin-like protein 2 (CHRDL2); assay: CHRDL2 small-molecule binders, primary screen, biochemical, small-molecule microarray, 635 nm fluorescence (AID 1126); details: small-molecule microarray binding, fluorescence 635 nm; higher = more signal;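 further: printed compound slides probed with Chrdl2 protein at 4 µg/mL for 1 h at 4 C; score merges 667 nm emission intensity with signal to noise over three replicate slides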
[8] = target: Concanavalin-A (Canavalia ensiformis) (UniProt P02866); assay: ConA small-molecule binders, primary screen, artefact control for SMM control protein annotation, biochemical, small-molecule microarray, Alexa647 label, 635 nm (AID 1127); details: ConA-A647 binding fluorescence, higher = more signal;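 further: z combines 667 nm emission intensity with signal-to-noise across three replicate slides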
Concanavalin-A (Canavalia ensiformis), sequence (P02866 whole entry, looked up): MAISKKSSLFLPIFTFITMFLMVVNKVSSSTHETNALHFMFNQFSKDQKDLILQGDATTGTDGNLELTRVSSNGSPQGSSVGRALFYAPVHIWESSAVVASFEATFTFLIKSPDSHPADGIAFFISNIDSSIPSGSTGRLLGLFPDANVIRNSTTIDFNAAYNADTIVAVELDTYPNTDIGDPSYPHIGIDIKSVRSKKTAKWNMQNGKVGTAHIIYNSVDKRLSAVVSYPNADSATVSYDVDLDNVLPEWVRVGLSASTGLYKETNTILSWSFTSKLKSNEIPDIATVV

CC(=O)n1cc(C(O)C2C=CC3C(=O)N(c4ccccc4)C(=O)C3N2Nc2ccc(C(C)C)cc2)c2ccccc21 (stereo not given)
composite z-score (Albumin (Bos taurus)): 1.02
composite Z-score [1]: 1.19 (inactive)
composite z-score [2]: 0.328
composite z-score [3]: 0.08
composite z-score [4]: 0.433
composite z-score [5]: 2.87
composite z-score [6]: 0.503
composite z-score (Sam68 (KHDRBS1)): 1.29
composite z-score [7]: 0.0259
composite z-score [8]: 0.764

CCCCCN1CC=CC23O[C@@H]4/C=C\CCC(C)OC(=O)C4[C@H]2C(=O)N(CCCCCCO)[C@@H]3C1=O (stereo not given in full)
composite z-score (Albumin (Bos taurus)): 0.548
composite Z-score [1]: 0.928 (inactive)
composite z-score [2]: -0.311
composite z-score [3]: -0.164
composite z-score [4]: 0.781
composite z-score [5]: 0.84
composite z-score [6]: 1.57
composite z-score (Sam68 (KHDRBS1)): 0.623
composite z-score [7]: -0.41
composite z-score [8]: -0.296

CN1C(=O)[C@@]2(Cc3ccccc3)N=C(c3ccc(OCCCO)cc3)O[C@H]2c2ccccc21
composite z-score (Albumin (Bos taurus)): 0.495
composite Z-score [1]: 2.86 (inactive)
composite z-score [2]: 0.0894
composite z-score [3]: -0.0226
composite z-score [4]: 0.603
composite z-score [5]: 2.68
composite z-score [6]: -0.233
composite z-score (Sam68 (KHDRBS1)): 1.19
composite z-score [7]: 0.882
composite z-score [8]: 1.11

COCCOC(=O)N1C(=O)[C@@]2(c3cc(C#CCC(C(=O)OC)C(=O)OC)ccc31)[C@H](c1ccc(O)cc1)N1[C@H](c3ccccc3)[C@H](c3ccccc3)OC(=O)[C@H]1[C@@H]2C(=O)NC[C@H](O)c1ccccc1
composite z-score (Albumin (Bos taurus)): 0.781
composite Z-score [1]: 0.7 (inactive)
composite z-score [2]: -0.196
composite z-score [3]: -0.14
composite z-score [4]: 0.63
composite z-score [5]: 2.2
composite z-score [6]: 0.588
composite z-score (Sam68 (KHDRBS1)): 0.296
composite z-score [7]: -0.282
composite z-score [8]: 1.07

C=C(CCCC)/C(=C/C[C@H](OC(C)=O)c1ccc(OCCO)cc1)c1cc(C(=O)OC)ccc1OC
composite z-score (Albumin (Bos taurus)): 0.891
composite Z-score [1]: 0.414 (inactive)
composite z-score [2]: 0.0297
composite z-score [3]: -0.0743
composite z-score [4]: 0.663
composite z-score [5]: 1.49
composite z-score [6]: 0.561
composite z-score (Sam68 (KHDRBS1)): 1.17
composite z-score [7]: -0.15
composite z-score [8]: 0.366

COCCOC(=O)N1C(=O)[C@@]2(c3cc(C#CCNC(N)=O)ccc31)[C@H](c1ccc(O)cc1)N1[C@H](c3ccccc3)[C@H](c3ccccc3)OC(=O)[C@H]1[C@@H]2C(N)=O
composite z-score (Albumin (Bos taurus)): -0.864
composite Z-score [1]: -1.03 (inactive)
composite z-score [2]: -0.443
composite z-score [3]: -0.198
composite z-score [4]: -0.394
composite z-score [5]: -0.157
composite z-score [6]: -0.38
composite z-score (Sam68 (KHDRBS1)): -0.344
composite z-score [7]: -1.52
composite z-score [8]: -1.03

COc1cccc(/C=C(\C#N)C(=O)Nc2c(C)n(C)n(-c3ccccc3)c2=O)c1
composite z-score (Albumin (Bos taurus)): 0.998
composite Z-score [1]: -0.359 (inactive)
composite z-score [2]: -0.053
composite z-score [3]: -0.0454
composite z-score [4]: 0.767
composite z-score [5]: 0.366
composite z-score [6]: -0.0921
composite z-score (Sam68 (KHDRBS1)): 0.949
composite z-score [7]: -0.194
composite z-score [8]: 1.14

CO[C@H]1O[C@H](CO)[C@@H](OC(=O)c2ccc(Br)cc2)[C@@H]2OC(=O)[C@H](Cc3ccccc3)C/C=C/C[C@@H](Cc3ccccc3)C(=O)O[C@@H]12
composite z-score (Albumin (Bos taurus)): 0.776
composite Z-score [1]: 0.726 (inactive)
composite z-score [2]: 0.0971
composite z-score [3]: -0.15
composite z-score [4]: 0.704
composite z-score [5]: 0.186
composite z-score [6]: 1.07
composite z-score (Sam68 (KHDRBS1)): -0.148
composite z-score [7]: 0.136
composite z-score [8]: 0.599

O=C1NC(=O)C2C1C=CC(C(O)c1ccccn1)N2Nc1ccc(Cl)cc1Cl (stereo not given)
composite z-score (Albumin (Bos taurus)): 1.02
composite Z-score [1]: 0.222 (inactive)
composite z-score [2]: 0.0773
composite z-score [3]: 0.0554
composite z-score [4]: 0.815
composite z-score [5]: 3.23
composite z-score [6]: 0.048
composite z-score (Sam68 (KHDRBS1)): 0.25
composite z-score [7]: -0.44
composite z-score [8]: 0.786

CN(C)CCCCCCNC(=O)[C@@H]1C[C@@H]2C(=O)N[C@@H](CCCCN)C(=O)N2[C@@H]1c1ccc(O)cc1
composite z-score (Albumin (Bos taurus)): 0.73
composite Z-score [1]: 3.97 (inactive)
composite z-score [2]: 2.14
composite z-score [3]: 0.999
composite z-score [4]: 0.74
composite z-score [5]: 3.41
composite z-score [6]: 0.611
composite z-score (Sam68 (KHDRBS1)): 1.32
composite z-score [7]: 1.36
composite z-score [8]: 1.24

CCN(CC)c1ccc(N2CC=CC34O[C@@H]5/C=C\CCC(C)OC(=O)C5[C@H]3C(=O)N(C(C)CO)[C@@H]4C2=O)cc1 (stereo not given in full)
composite z-score (Albumin (Bos taurus)): -0.739
composite Z-score [1]: 0.451 (inactive)
composite z-score [2]: -0.24
composite z-score [3]: -0.148
composite z-score [4]: 0.42
composite z-score [5]: -0.175
composite z-score [6]: -0.165
composite z-score (Sam68 (KHDRBS1)): -0.0199
composite z-score [7]: 0.142
composite z-score [8]: -1.09

O=c1cccc(-c2ccco2)o1
composite z-score (Albumin (Bos taurus)): 0.167
composite Z-score [1]: 0.207 (inactive)
composite z-score [2]: 0.0522
composite z-score [3]: -0.127
composite z-score [4]: 0.25
composite z-score [5]: 0.193
composite z-score [6]: 0.462
composite z-score (Sam68 (KHDRBS1)): 0.969
composite z-score [7]: 1.05
composite z-score [8]: 0.495

CCCNC(=O)[C@@]1(Sc2ccc(C)cc2)CC(=O)N(C(C)C)[C@@H]1c1ccc(CO)cc1I
composite z-score (Albumin (Bos taurus)): -0.249
composite Z-score [1]: 0.292 (inactive)
composite z-score [2]: -0.219
composite z-score [3]: -0.163
composite z-score [4]: 0.771
composite z-score [5]: 1.22
composite z-score [6]: 0.846
composite z-score (Sam68 (KHDRBS1)): 0.58
composite z-score [7]: -2.46
composite z-score [8]: -0.818

CCOC(=O)C=Cc1ccccc1O
composite z-score (Albumin (Bos taurus)): 0.725
composite Z-score [1]: -0.116 (inactive)
composite z-score [2]: 0.186
composite z-score [3]: 0.0295
composite z-score [4]: 0.188
composite z-score [5]: 0.466
composite z-score [6]: 0.163
composite z-score (Sam68 (KHDRBS1)): 1.01
composite z-score [7]: 0.0871
composite z-score [8]: 0.591

COC(=O)C1N=C(c2ccc(OCCCO)cc2)N(c2ccccc2)O1 (stereo not given)
composite z-score (Albumin (Bos taurus)): 0.878
composite Z-score [1]: 0.608 (inactive)
composite z-score [2]: 0.187
composite z-score [3]: -0.0073
composite z-score [4]: 0.403
composite z-score [5]: 1.1
composite z-score [6]: 0.382
composite z-score (Sam68 (KHDRBS1)): 1.14
composite z-score [7]: 0.236
composite z-score [8]: 1.11

CCOC(=O)C[C@H]1[C@H](OC(=O)c2ccccc2-c2ccccc2)[C@@H](NC(=O)c2ccccc2)c2cc(OCCCO)ccc2N1C(=O)c1ccccc1
composite z-score (Albumin (Bos taurus)): 0.505
composite Z-score [1]: -0.383 (inactive)
composite z-score [2]: -0.0647
composite z-score [3]: -0.019
composite z-score [4]: 0.666
composite z-score [5]: 0.677
composite z-score [6]: 0.513
composite z-score (Sam68 (KHDRBS1)): 0.42
composite z-score [7]: 0.116
composite z-score [8]: 0.178
